Assay results published in PubChem BioAssay.
Active and inactive are the calls of the source.

How the values were obtained:
[1] = system: Plasmodium falciparum Sir2 (PF13_0152, Sir2A); test: Plasmodium falciparum Sir2A binding compounds – biochemical, small-molecule microarray, 635 nm fluorescence, primary screen (AID 1098); details: fluorescence 635 nm, higher = more signal;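 further: score merges spot fluorescence intensity with its signal-to-noise ratio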
[2] = probe aDKK1 binding to arrayed compounds – biochemical, biotinylated probe, 635/667 nm fluorescence, primary screen (AID 1099); details: small-molecule microarray, higher = more signal;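 further: score merges 667nm spot fluorescence with signal to noise across triplicate slides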
[3] = probe aCHRDL2 binding to arrayed compounds – biochemical, biotinylated probe, 635/667 nm fluorescence, primary screen (AID 1100); details: small-molecule microarray, higher = more signal
[4] = change in splice reporter luminescence, either direction, cell-based, HEK293, spliceosome inhibition project, primary screen (AID 1101); details: HEK293 splicing luciferase reporter, 24 h, higher = more signal, called active from +8 up or from −8 down;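 further: HEK293 cells carrying a splicing-competent luciferase reporter gene; test concentration not given here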
[5] = target: Fibroblast growth factor 10 (Homo sapiens) (UniProt O15520); test: compounds binding fibroblast growth factor 10 – biochemical, small-molecule microarray, 635 nm fluorescence, primary screen (AID 1102); details: FGF10 binding, fluorescence 635 nm, higher = more signal
Chain of Fibroblast growth factor 10 (Homo sapiens) (O15520 whole entry, looked up): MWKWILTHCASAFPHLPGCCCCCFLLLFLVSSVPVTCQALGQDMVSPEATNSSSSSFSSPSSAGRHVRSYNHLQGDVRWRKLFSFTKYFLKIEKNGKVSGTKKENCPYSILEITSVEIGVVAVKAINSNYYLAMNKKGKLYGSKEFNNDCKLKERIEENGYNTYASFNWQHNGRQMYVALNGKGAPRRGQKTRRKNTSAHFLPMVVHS

[6] = system: glycogen synthase kinase-3 (GSK3A per assay name; protocol says GSK3B); test: compounds binding glycogen synthase kinase-3 – biochemical, small-molecule microarray, 635 nm fluorescence, GSK3A, primary screen (AID 1103); details: fluorescence 635 nm, higher = more signal; further: the record names both GSK3A and GSK3B
[7] = target: Epidermal growth factor receptor (Homo sapiens) (UniProt P00533); test: compounds binding epidermal growth factor receptor – biochemical, small-molecule microarray, 635 nm fluorescence, primary screen (AID 1104); details: EGFR binding, higher = more signal;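 further: score merges 667 nm emission intensity with spot signal to noise over triplicate slides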
Chain of Epidermal growth factor receptor (Homo sapiens) (P00533 whole entry, looked up): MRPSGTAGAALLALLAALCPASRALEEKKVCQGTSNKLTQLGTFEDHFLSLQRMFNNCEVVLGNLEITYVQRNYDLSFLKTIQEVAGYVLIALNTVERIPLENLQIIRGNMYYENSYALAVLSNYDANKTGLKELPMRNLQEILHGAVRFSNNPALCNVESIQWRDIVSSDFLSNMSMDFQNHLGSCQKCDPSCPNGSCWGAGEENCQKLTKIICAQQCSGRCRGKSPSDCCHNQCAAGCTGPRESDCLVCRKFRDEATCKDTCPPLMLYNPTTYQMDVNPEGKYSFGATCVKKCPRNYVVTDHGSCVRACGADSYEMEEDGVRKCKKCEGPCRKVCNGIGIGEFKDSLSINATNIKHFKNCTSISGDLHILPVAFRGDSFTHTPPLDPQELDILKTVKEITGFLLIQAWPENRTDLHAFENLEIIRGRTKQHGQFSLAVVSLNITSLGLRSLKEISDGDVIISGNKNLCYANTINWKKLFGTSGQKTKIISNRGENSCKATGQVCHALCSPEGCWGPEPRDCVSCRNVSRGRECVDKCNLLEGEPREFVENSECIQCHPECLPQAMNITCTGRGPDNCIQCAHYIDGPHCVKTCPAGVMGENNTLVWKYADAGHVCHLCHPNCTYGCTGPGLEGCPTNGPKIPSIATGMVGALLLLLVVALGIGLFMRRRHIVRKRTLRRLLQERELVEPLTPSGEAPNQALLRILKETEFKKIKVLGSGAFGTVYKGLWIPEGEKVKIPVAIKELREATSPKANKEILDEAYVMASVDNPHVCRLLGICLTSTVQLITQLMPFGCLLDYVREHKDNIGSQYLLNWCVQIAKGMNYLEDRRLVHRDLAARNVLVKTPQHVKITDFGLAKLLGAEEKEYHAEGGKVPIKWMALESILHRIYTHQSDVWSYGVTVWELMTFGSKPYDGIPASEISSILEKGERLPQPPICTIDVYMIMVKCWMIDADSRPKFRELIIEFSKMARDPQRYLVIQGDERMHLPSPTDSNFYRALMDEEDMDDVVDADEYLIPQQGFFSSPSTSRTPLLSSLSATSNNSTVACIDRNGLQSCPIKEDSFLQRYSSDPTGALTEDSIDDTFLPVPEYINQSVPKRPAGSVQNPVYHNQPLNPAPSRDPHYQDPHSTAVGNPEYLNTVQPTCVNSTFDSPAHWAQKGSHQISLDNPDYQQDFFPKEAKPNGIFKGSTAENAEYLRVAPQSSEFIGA

[8] = target: Follistatin-related protein 3 (Homo sapiens) (UniProt O95633); test: compounds binding follistatin-related protein 3 – biochemical, small-molecule microarray, 635 nm fluorescence, primary screen (AID 1105); details: FSTL3 binding, higher = more signal;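 further: score merges emission near 667 nm and signal to noise per printed spot across three slides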
Chain of Follistatin-related protein 3 (Homo sapiens) (O95633 whole entry, looked up): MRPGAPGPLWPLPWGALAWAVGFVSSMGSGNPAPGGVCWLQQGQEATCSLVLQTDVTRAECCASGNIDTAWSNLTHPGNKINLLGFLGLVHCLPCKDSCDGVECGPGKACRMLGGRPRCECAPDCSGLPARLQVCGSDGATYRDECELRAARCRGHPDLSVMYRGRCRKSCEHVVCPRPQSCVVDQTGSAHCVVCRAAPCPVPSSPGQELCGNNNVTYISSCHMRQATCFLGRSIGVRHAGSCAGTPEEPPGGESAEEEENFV

[9] = target: Dickkopf-related protein 1 (Homo sapiens) (UniProt O94907); test: small molecules binding DKK1 protein – biochemical, small-molecule microarray, 635 nm fluorescence scan, primary screen (AID 1106); details: higher = more signal;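 further: score merges emission near 667 nm with signal to noise over three replicate slides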
Chain of Dickkopf-related protein 1 (Homo sapiens) (O94907 whole entry, looked up): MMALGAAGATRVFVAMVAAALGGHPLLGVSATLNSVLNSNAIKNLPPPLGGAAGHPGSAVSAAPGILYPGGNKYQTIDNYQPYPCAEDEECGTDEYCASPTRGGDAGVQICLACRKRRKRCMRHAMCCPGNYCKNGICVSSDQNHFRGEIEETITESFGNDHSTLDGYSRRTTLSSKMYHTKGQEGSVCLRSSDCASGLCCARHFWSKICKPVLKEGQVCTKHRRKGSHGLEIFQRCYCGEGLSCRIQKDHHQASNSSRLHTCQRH

[10] = system: Inhibin beta A chain (activin A); test: small molecules binding activin A – biochemical, small-molecule microarray, 635 nm fluorescence scan, primary screen (AID 1107); details: INHBA, higher = more signal;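 further: mouse activin A protein probed at 4.33 µg/mL on printed slides; score merges bound-protein fluorescence near 667 nm with spot signal-to-noise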
[11] = system: Human papillomavirus type 1a protein E7 (residues 44-93); test: small molecules binding HPV E7 44-93 – biochemical, small-molecule microarray, residues 44-93, 635 nm fluorescence, primary screen (AID 1108); details: fluorescence 635 nm, higher = more signal;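 further: E7 fragment applied at 1 µg/mL in TBST for 1 h at 4 C; score combines spot fluorescence with its signal to noise ratio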
[12] = hepatitis C replication reporter changes, two-sided – Huh7 cells, luciferase reporter, HCV replication inhibitor project, primary screen (AID 1109); details: Huh7 HCV replicon luciferase reporter, 48 h; higher = more signal;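 further: huh7 hepatoma cells harbouring a luciferase neomycin HCV replicon reporter; luciferase luminescence as measure of HCV replicon replication; test concentration not given here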
[13] = target: Left-right determination factor 2 (Homo sapiens) (UniProt O00292); test: small molecules binding LEFTY2 protein – biochemical, small-molecule microarray, 635 nm fluorescence scan, primary screen (AID 1110); details: higher = more signal
Chain of Left-right determination factor 2 (Homo sapiens) (O00292 whole entry, looked up): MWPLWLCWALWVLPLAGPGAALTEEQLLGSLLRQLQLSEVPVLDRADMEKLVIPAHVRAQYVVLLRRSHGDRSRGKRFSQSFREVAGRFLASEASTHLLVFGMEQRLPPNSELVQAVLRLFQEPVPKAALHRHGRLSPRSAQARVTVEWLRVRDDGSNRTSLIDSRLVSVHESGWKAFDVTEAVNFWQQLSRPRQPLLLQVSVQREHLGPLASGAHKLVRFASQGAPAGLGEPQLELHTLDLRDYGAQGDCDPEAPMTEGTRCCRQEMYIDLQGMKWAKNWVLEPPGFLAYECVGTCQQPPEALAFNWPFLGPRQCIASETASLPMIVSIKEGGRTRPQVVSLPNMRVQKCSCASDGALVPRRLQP

[14] = target: Calmodulin-1 (Homo sapiens) (UniProt P0DP23); test: small molecules binding calmodulin-1 with EGTA – biochemical, small-molecule microarray, Cy5-labelled CALM1, profiling panel (AID 1111); details: Cy5-CALM1 binding fluorescence, higher = more signal;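 further: labelled calmodulin applied in Tris saline Tween buffer holding calcium plus EGTA and DTT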
[15] = target: Calmodulin-1 (Homo sapiens) (UniProt P0DP23); test: small molecules binding Ca-loaded calmodulin-1 – biochemical, small-molecule microarray, Cy5-labelled CALM1, plus calcium, artefact control for SMM control-protein annotation, profiling panel (AID 1112); details: Cy5-CALM1 binding fluorescence, higher = more signal;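 further: score merges spot fluorescence with signal to noise from triplicate slides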
[16] = probe aWnt5a binding to arrayed compounds – biochemical, biotinylated probe, 635/667 nm fluorescence, primary screen (AID 1113); details: small-molecule microarray, higher = more signal;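 further: score merges 667 nm fluorescence intensity with signal-to-noise per printed feature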
[17] = probe aShh binding to arrayed compounds – biochemical, biotinylated probe, 635/667 nm fluorescence, primary screen (AID 1114); details: small-molecule microarray, higher = more signal;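 further: probe is biotin-labelled aShh protein from a stem cell growth factor screen; measures binding of labelled protein to compounds printed on the slide; score merges feature fluorescence at 667 nm with signal-to-noise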
[18] = probe aNog binding to arrayed compounds – biochemical, biotinylated probe, 635/667 nm fluorescence, primary screen (AID 1115); details: small-molecule microarray, higher = more signal;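 further: probe is biotinylated aNog protein used at 0.15 µg/mL for 1 h at 4 C; z-score combines 667 nm fluorescence of each spot with its signal to noise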
[19] = target: Torsin-1A-interacting protein 1 (Homo sapiens) (UniProt Q5JTV8); test: compound microarray binding of lysate hLAP1 – cell lysate, small-molecule microarray, COS7 lysate, 635/667 nm fluorescence, primary screen (AID 1116); details: 635 nm fluorescence, higher = more signal
Chain of Torsin-1A-interacting protein 1 (Homo sapiens) (Q5JTV8 whole entry, looked up): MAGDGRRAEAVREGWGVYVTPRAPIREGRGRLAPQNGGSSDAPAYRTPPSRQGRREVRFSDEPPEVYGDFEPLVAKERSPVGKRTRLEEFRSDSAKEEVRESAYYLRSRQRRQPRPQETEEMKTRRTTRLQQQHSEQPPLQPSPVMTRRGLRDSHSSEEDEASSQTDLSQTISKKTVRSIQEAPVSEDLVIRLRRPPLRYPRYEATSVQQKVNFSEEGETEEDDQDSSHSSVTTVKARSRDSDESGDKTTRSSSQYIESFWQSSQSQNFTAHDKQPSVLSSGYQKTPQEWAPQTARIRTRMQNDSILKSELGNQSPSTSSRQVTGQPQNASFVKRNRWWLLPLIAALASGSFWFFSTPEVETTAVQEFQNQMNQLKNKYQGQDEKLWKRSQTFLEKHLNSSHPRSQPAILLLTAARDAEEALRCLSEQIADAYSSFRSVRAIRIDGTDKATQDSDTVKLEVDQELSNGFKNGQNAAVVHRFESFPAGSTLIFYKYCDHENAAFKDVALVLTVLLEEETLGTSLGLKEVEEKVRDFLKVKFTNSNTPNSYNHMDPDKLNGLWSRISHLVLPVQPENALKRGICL

[20] = target: Alpha-bungarotoxin (Bungarus multicinctus) (UniProt P60615); test: compounds binding labelled alpha-BTX control protein – biochemical, small-molecule microarray, Alexa647 label, 635/667 nm fluorescence, artefact control for SMM control protein annotation, profiling panel (AID 1117); details: alpha-BTX-A647 binding fluorescence, higher = more signal
Chain of Alpha-bungarotoxin (Bungarus multicinctus) (P60615 whole entry, looked up): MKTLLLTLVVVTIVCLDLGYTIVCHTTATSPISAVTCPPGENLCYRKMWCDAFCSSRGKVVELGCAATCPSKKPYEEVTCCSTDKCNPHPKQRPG

Row | Compound | composite z-score [1] | composite z-score [2] | composite z-score [3] | z-score [4] | composite z-score [5] | composite z-score [6] | composite z-score [7] | composite z-score [8] | composite z-score [9] | composite z-score [10] | composite z-score [11] | z-score [12] | composite z-score [13] | composite z-score [14] | composite z-score [15] | composite z-score [16] | composite z-score [17] | composite z-score [18] | composite z-score [19] | composite z-score [20]
1 | C=CCC(OC(C)=O)[C@@H]1[C@@H](N(Cc2cccc3ccccc23)C(=O)c2ccc(C)cc2)c2cc(OCCCO)ccc2N1C(=O)c1ccc2ccccc2c1 (stereo not given in full) | -0.269 | -0.259 | 0.281 | -1.86 (inactive) | 0.11 | 0.0882 | 0.286 | 0.421 | 0.181 | 1.08 | -0.44 | -0.945 | 0.346 | -0.0236 | -0.0542 | 0.0229 | -0.0793 | -0.329 | 0.139 | 0.132
2 | CC1(C)[C@@H]2CC(C(O)C3C=CC4C(=O)N(c5ccccc5)C(=O)C4N3Nc3ccccc3F)=C[C@@H]1C2 (stereo not given in full) | 1.4 | 0.26 | 0.471 | -1.75 (inactive) | 1.34 | 1.31 | 0.4 | 1.31 | 0.122 | 0.603 | 1.4 | -3.15 | 0.501 | 1.18 | -0.229 | 0.164 | 0.0639 | -0.256 | 1.34 | 1.12
3 | O=C(Nc1cc(Br)ccc1C(=O)NCc1cccc(O)c1)c1ccccc1 | 0.487 | 0.429 | -0.339 | -0.419 (inactive) | 0.394 | 0.476 | 0.379 | 0.148 | 0.257 | -0.0621 | 0.27 | -2.32 | 0.547 | 1.48 | 0.22 | 0.0297 | -0.252 | -0.75 | 0.888 | 1.36
4 | Cc1ccc(S[C@]2(C(=O)NCC(C)C)CC(=O)N(C3CCCCC3)[C@@H]2c2ccc(CO)cc2I)cc1 | 0.42 | 0.0006 | 0.421 | -1.4 (inactive) | 0.231 | 0.296 | 0.21 | 0.468 | -0.147 | 0.83 | 1.35 | -2.6 | 0.261 | 1.73 | 0.549 | 0.02 | -0.188 | -0.471 | 0.703 | 0.0462
5 | COCCOC(=O)N1C(=O)[C@@]2(c3cc(C#CCCO)ccc31)[C@H](c1ccc(OCCO)cc1)N1[C@H](c3ccccc3)[C@H](c3ccccc3)OC(=O)[C@H]1[C@@H]2C(=O)N1CCc2cc(OC)c(OC)cc2C1 | 1.29 | -0.0877 | 0.232 | 0.309 (inactive) | 1.16 | 1.31 | 0.58 | 0.882 | 0.582 | 0.413 | 1.39 | -1.12 | 0.503 | 0.759 | 0.215 | -0.124 | -0.0904 | 0.0531 | -0.0856 | 0.642
